Results: PubChem BioAssay AID1159580 (chemical genetic matrix, 2015)
The whole screen tested about 5,500 compounds, of which about 2,000 (36%) were called active. Not shown: some 18% with an inconclusive outcome. Rule as the data show it: active = normalized growth mostly below about 0.91 (no sharp cut-off); inconclusive = no clear call, values can overlap the other calls; inactive = mostly above about 0.92. Some of the results follow.

Experiment: chemical genetic growth profiling, strain panel (AID 1159580);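 also: tested at 20 µM; growth read once vehicle control cultures reached saturation at 30 °C; 1 = growth at the plate median or of vehicle wells; lower values mean less growth of the strain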
Settings: S. cerevisiae deletion strains, growth OD
[1] = locus YAL021C, strain ccr4, active compounds read low
[2] = locus YAL026C, strain drs2, active compounds read low
[3] = locus YAL030W, strain snc1, active compounds read low
[4] = locus YBL061C, strain skt5, active compounds read low
[5] = locus YBR009C, strain hhf1, active compounds read low
[6] = locus YBR023C, strain chs3, active compounds read low
[7] = locus YBR171W, strain sec66, active compounds read low
[8] = locus YBR231C, strain swc5, active compounds read low
[9] = locus YBR279W, strain paf1, active compounds read low
[10] = locus YCL011C, strain gbp2, active compounds read low
[11] = locus YCL016C, strain dcc1, active compounds read low
[12] = locus YCL061C, strain MRC1, active compounds read low
[13] = locus YCL069W, strain vba3, active compounds read low
[14] = locus YCR088W, strain abp1, active compounds read low
[15] = locus YDL005C, strain med2, active compounds read low
[16] = locus YDL040C, strain nat1, active compounds read low
[17] = locus YDR001C, strain nth1, active compounds read low
[18] = locus YDR069C, strain doa4, active compounds read low
[19] = locus YDR137W, strain rgp1, active compounds read low
[20] = locus YDR159W, strain sac3, active compounds read low
[21] = locus YDR297W, strain sur2, active compounds read low
[22] = locus YDR334W, strain swr1, active compounds read low
[23] = locus YDR335W, strain msn5, active compounds read low
[24] = locus YDR392W, strain spt3, active compounds read low
[25] = locus YEL003W, strain gim4, active compounds read low
[26] = locus YEL037C, strain rad23, active compounds read low
[27] = locus YEL061C, strain CIN8 (second series), active compounds read low
[28] = locus YER015W, strain faa2, active compounds read low
[29] = locus YER016W, strain bim1, active compounds read low
[30] = locus YER111C, strain swi4, active compounds read low
[31] = locus YER155C, strain BEM2 (second series), active compounds read low
[32] = locus YFR010W, strain ubp6, active compounds read low
[33] = locus YGL167C, strain pmr1, active compounds read low
[34] = locus YGL173C, strain kem1, active compounds read low
[35] = locus YGL227W, strain vid30, active compounds read low
[36] = locus YGL240W, strain doc1, active compounds read low
[37] = locus YGL253W, strain hxk2, active compounds read low
[38] = locus YHR013C, strain ard1, active compounds read low
[39] = locus YHR027C, strain rpn1, active compounds read low
[40] = locus YHR142W, strain chs7, active compounds read low
[41] = locus YJL092W, strain hpr5, active compounds read low
[42] = locus YJL095W, strain BCK1 (second series), active compounds read low
[43] = locus YJL115W, strain asf1, active compounds read low
[44] = locus YJL129C, strain trk1, active compounds read low
[45] = locus YJL154C, strain vps35, active compounds read low
[46] = locus YJL164C, strain tpk1, active compounds read low
[47] = locus YJL166W, strain qcr8, active compounds read low
[48] = locus YJL187C, strain SWE1, active compounds read low
[49] = locus YKL160W, strain elf1, active compounds read low
[50] = locus YKR026C, strain gcn3, active compounds read low
[51] = locus YKR091W, strain srl3, active compounds read low
[52] = locus YLL001W, strain dnm1, active compounds read low
[53] = locus YLL026W, active compounds read low
[54] = locus YLL041C, strain sdh2, active compounds read low
[55] = locus YLR027C, strain aat2, active compounds read low
[56] = locus YLR221C, strain rsa3, active compounds read low
[57] = locus YLR258W, strain gsy2, active compounds read low
[58] = locus YLR262C, strain YPT6 (second series), active compounds read low
[59] = locus YLR320W, strain mms22, active compounds read low
[60] = locus YLR342W, strain FKS1, active compounds read low
[61] = locus YLR357W, strain rsc2, active compounds read low
[62] = locus YLR370C, strain arc18, active compounds read low
[63] = locus YLR384C, strain iki3, active compounds read low
[64] = locus YML120C, strain ndi1, active compounds read low
[65] = locus YMR058W, strain fet3, active compounds read low
[66] = locus YMR125W, strain sto1, active compounds read low
[67] = locus YMR129W, active compounds read low
[68] = locus YMR205C, strain PFK2, active compounds read low
[69] = locus YMR231W, strain pep5, active compounds read low
[70] = locus YNL071W, strain lat1, active compounds read low
[71] = locus YNL209W, strain ssb2, active compounds read low
[72] = locus YNL248C, strain rpa49, active compounds read low
[73] = locus YNL322C, strain KRE1 (second series), active compounds read low
[74] = locus YNR049C, strain mso1, active compounds read low
[75] = locus YOR001W, strain rrp6, active compounds read low
[76] = locus YOR070C, strain gyp1, active compounds read low
[77] = locus YOR080W, strain dia2, active compounds read low
[78] = locus YOR083W, strain WHI5, active compounds read low
[79] = locus YOR106W, strain vam3, active compounds read low
[80] = locus YOR265W, strain rbl2, active compounds read low
[81] = locus YOR270C, strain vph1, active compounds read low
[82] = locus YOR290C, strain snf2, active compounds read low
[83] = locus YPL051W, strain arl3, active compounds read low
[84] = locus YPL078C, strain atp4, active compounds read low
[85] = locus YPL106C, strain sse1, active compounds read low
[86] = locus YPL240C, strain hsp82, active compounds read low

Measured: normalized growth

CC12CCC(O)CC1CCc1ccccc12 (configuration not stated)
active: [24] 0.634 | [58] 0.826
inactive: [1] 0.993 | [2] 0.972 | [3] 0.982 | [4] 0.967 | [5] 0.932 | [6] 0.967 | [7] 0.938 | [8] 0.998 | [9] 0.981 | [10] 0.981 | [11] 0.977 | [12] 0.967 | [13] 0.974 | [14] 0.978 | [15] 0.97 | [16] 0.979 | [17] 0.971 | [18] 0.984 | [19] 0.871 | [20] 0.936 | locus YDR195W, strain ref2 1 | [21] 0.971 | [22] 0.989 | [23] 0.972 | [25] 0.96 | [26] 0.98 | [27] 0.964 | [28] 0.983 | [29] 0.969 | [30] 0.96 | [31] 0.944 | [32] 0.979 | [33] 0.962 | [34] 0.957 | [35] 0.961 | [36] 0.901 | [37] 0.969 | [38] 0.974 | [39] 0.991 | [40] 0.973 | [41] 0.983 | [42] 0.99 | [43] 0.977 | [44] 0.92 | [45] 0.99 | [46] 0.968 | [47] 0.946 | [48] 0.971 | [49] 0.993 | [50] 0.954 | [51] 0.969 | [52] 0.991 | [53] 0.982 | [54] 0.974 | [55] 0.984 | [56] 0.98 | [57] 0.968 | [59] 0.906 | [60] 0.965 | [61] 0.935 | [62] 0.969 | [63] 0.993 | [64] 0.955 | [65] 0.97 | [66] 1 | [67] 0.961 | [68] 0.902 | [69] 0.988 | [70] 0.959 | [71] 0.988 | [72] 0.985 | [73] 0.959 | [74] 0.971 | [75] 0.967 | [76] 0.973 | [77] 0.968 | [78] 0.99 | [79] 0.966 | [80] 0.992 | [81] 0.94 | [82] 0.898 | [83] 0.986 | [84] 0.973 | [85] 1.01 | [86] 0.991

CC1CC(OC(=O)c2ccccc2O)CC(C)(C)C1 (configuration not stated)
inactive: [1] 0.977 | [2] 0.989 | [3] 0.985 | [4] 0.97 | [5] 0.914 | [6] 0.974 | [7] 0.987 | [8] 0.961 | [9] 0.98 | [10] 0.969 | [11] 0.991 | [12] 0.983 | [13] 0.987 | [14] 0.99 | [15] 0.968 | [16] 0.983 | [17] 0.984 | [18] 0.943 | [19] 0.922 | [20] 0.977 | locus YDR195W, strain ref2 0.968 | [21] 0.973 | [22] 0.985 | [23] 0.992 | [24] 0.89 | [25] 0.974 | [26] 0.987 | [27] 0.965 | [28] 0.975 | [29] 0.982 | [30] 0.985 | [31] 0.982 | [32] 0.971 | [33] 0.962 | [34] 0.967 | [35] 0.978 | [36] 0.933 | [37] 1 | [38] 0.865 | [39] 0.989 | locus YHR030C, strain SLT2, active compounds read low 0.94 | locus YHR079C, strain IRE1, active compounds read low 0.958 | [40] 0.978 | [41] 0.985 | [42] 0.993 | locus YJL095W, strain BCK1, active compounds read low 1.01 | [43] 1 | [44] 0.896 | [45] 0.987 | [46] 0.97 | [47] 0.943 | [48] 0.974 | locus YJR066W, strain TOR1, active compounds read low 0.943 | [49] 0.993 | [50] 0.953 | [51] 0.981 | [52] 1.01 | [53] 0.98 | [54] 0.989 | [55] 0.972 | locus YLR113W, strain HOG1, active compounds read low 1 | [56] 0.925 | [57] 0.97 | [58] 0.904 | [59] 0.952 | [60] 0.949 | [61] 0.975 | [62] 0.978 | [63] 0.997 | [64] 0.987 | [65] 0.981 | [66] 0.975 | [67] 0.998 | [68] 0.906 | [69] 1 | [70] 0.974 | locus YNL183C, strain NPR1, active compounds read low 0.947 | [71] 0.983 | [72] 0.989 | [73] 0.99 | [74] 0.982 | [75] 0.996 | [76] 0.989 | [77] 0.968 | [78] 1 | [79] 0.951 | locus YOR231W, strain MKK1, active compounds read low 0.958 | [80] 0.989 | [81] 0.977 | [82] 0.915 | [83] 1.01 | [84] 0.995 | [85] 0.974 | [86] 0.958 | locus YPL256C, strain CLN2, active compounds read low 0.94
